Results from PubChem BioAssay (NCI).
The panel holds about 83,000 compounds, 20% with a hit somewhere; the sample as a whole holds those more often.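 Values shown are percent growth following 48 h exposure of cells in 96-well plates to a single concentration of compound; below 10 was considered active.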 Activity calls are given as the source filed them.

Tests used:
Assay in all cases: NCI-60 one-dose screen, 48 h (100 = growth as untreated, 0 = no growth, -100 = all killed)
Settings in all cases: 10 µM
SK-MEL-2 melanoma = system: SK-MEL-2 melanoma
SN12C renal = system: SN12C renal
UO-31 renal = system: UO-31 renal
TK-10 renal = system: TK-10 renal
ACHN renal = system: ACHN renal
CAKI-1 renal = system: CAKI-1 renal
A498 renal = system: A498 renal
CCRF-CEM leukemia = system: CCRF-CEM leukemia
MOLT-4 leukemia = system: MOLT-4 leukemia
SR leukemia = system: SR leukemia
RPMI-8226 leukemia = system: RPMI-8226 leukemia
OVCAR-8 ovarian = system: OVCAR-8 ovarian
OVCAR-5 ovarian = system: OVCAR-5 ovarian
OVCAR-4 ovarian = system: OVCAR-4 ovarian
SK-OV-3 ovarian = system: SK-OV-3 ovarian
IGROV1 ovarian = system: IGROV1 ovarian
OVCAR-3 ovarian = system: OVCAR-3 ovarian
HS 578T breast = system: HS 578T breast
NCI/ADR-RES ovarian = system: NCI/ADR-RES ovarian

Measured: growth

COc1ccc(C2C=C(c3ccc(OC)c(OC)c3)N=C3SC=CN32)c(Br)c1 (configuration not stated)
active: CCRF-CEM leukemia -2.4% | SR leukemia -14.8% | RPMI-8226 leukemia -12.4%
inactive: SK-MEL-2 melanoma 104% | SN12C renal 75% | UO-31 renal 67.9% | TK-10 renal 106% | ACHN renal 76.6% | CAKI-1 renal 71.5% | A498 renal 74% | MOLT-4 leukemia 25.1% | OVCAR-8 ovarian 66.2% | OVCAR-5 ovarian 102% | OVCAR-4 ovarian 62.5% | SK-OV-3 ovarian 101% | IGROV1 ovarian 69.8% | OVCAR-3 ovarian 56.9% | HS 578T breast 90.4% | NCI/ADR-RES ovarian 78.2%

COc1cc(-c2c(C#N)c(N)n3c(nc4ccccc43)c2C#N)cc(Br)c1OC
inactive: SK-MEL-2 melanoma 76.7% | SN12C renal 40.1% | UO-31 renal 17.5% | TK-10 renal 11.1% | ACHN renal 50.1% | CAKI-1 renal 69.1% | A498 renal 67.1% | CCRF-CEM leukemia 19.6% | MOLT-4 leukemia 43.3% | RPMI-8226 leukemia 35.8% | OVCAR-8 ovarian 36.4% | OVCAR-5 ovarian 68.9% | SK-OV-3 ovarian 49.3% | IGROV1 ovarian 83.5% | HS 578T breast 19.7% | NCI/ADR-RES ovarian 78.1%
active: SR leukemia -1.43% | OVCAR-4 ovarian -2.8% | OVCAR-3 ovarian -36.6%

COc1cc(Nc2ccnc(N3CCN(c4ccnc5cc(Cl)ccc45)CC3)n2)cc(OC)c1
active: SK-MEL-2 melanoma -42.2% | UO-31 renal -1.54% | TK-10 renal -4.71% | A498 renal -1.87% | CCRF-CEM leukemia 3.84% | MOLT-4 leukemia -45.9% | SR leukemia -17% | RPMI-8226 leukemia -27.6% | OVCAR-8 ovarian 1.09% | SK-OV-3 ovarian 6.6% | IGROV1 ovarian 3.24% | NCI/ADR-RES ovarian 7.19%
inactive: SN12C renal 19% | ACHN renal 13.2% | CAKI-1 renal 20.2% | OVCAR-5 ovarian 30.8% | OVCAR-4 ovarian 30.4% | OVCAR-3 ovarian 15% | HS 578T breast 24.6%

O=c1c2cccc3c(Nc4ccc(Br)cn4)ccc(c32)c2nc3ccccc3n12
inactive: SK-MEL-2 melanoma 108% | SN12C renal 92.3% | UO-31 renal 52.1% | TK-10 renal 78.1% | ACHN renal 90.2% | CAKI-1 renal 83.9% | A498 renal 93.9% | CCRF-CEM leukemia 97.9% | MOLT-4 leukemia 92.9% | SR leukemia 52.9% | RPMI-8226 leukemia 56.2% | OVCAR-8 ovarian 103% | OVCAR-5 ovarian 90.7% | OVCAR-4 ovarian 53.7% | SK-OV-3 ovarian 94.3% | IGROV1 ovarian 48.9% | OVCAR-3 ovarian 94.1% | HS 578T breast 81.2% | NCI/ADR-RES ovarian 93.5%

COc1ccccc1S(=O)(=O)Nc1ccc2c(c1)CN(C)C(=O)N2
active: A498 renal -2.92% | RPMI-8226 leukemia 4.25%
inactive: SK-MEL-2 melanoma 47.6% | SN12C renal 53.2% | UO-31 renal 10.2% | TK-10 renal 17.3% | ACHN renal 34.7% | CAKI-1 renal 21.2% | CCRF-CEM leukemia 48.9% | MOLT-4 leukemia 38.4% | SR leukemia 36% | OVCAR-8 ovarian 56.2% | OVCAR-5 ovarian 74.5% | OVCAR-4 ovarian 43.1% | SK-OV-3 ovarian 49.1% | IGROV1 ovarian 24% | OVCAR-3 ovarian 32.2% | HS 578T breast 33.7% | NCI/ADR-RES ovarian 68.9%

O=c1oc2cc(OS(=O)(=O)C3CC3)ccc2c2c1CCCCCC2
inactive: SK-MEL-2 melanoma 103% | SN12C renal 82.8% | UO-31 renal 83.4% | TK-10 renal 121% | ACHN renal 82.1% | CAKI-1 renal 79.4% | A498 renal 63.8% | CCRF-CEM leukemia 64.4% | MOLT-4 leukemia 65.6% | SR leukemia 52.7% | RPMI-8226 leukemia 49.3% | OVCAR-8 ovarian 82.6% | OVCAR-5 ovarian 100% | OVCAR-4 ovarian 65.3% | SK-OV-3 ovarian 89.1% | IGROV1 ovarian 103% | OVCAR-3 ovarian 68.7% | HS 578T breast 106% | NCI/ADR-RES ovarian 68.4%

CCN(Cc1ccccc1)C1CCN(Cc2cc(Br)ccc2O)CC1
active: SR leukemia 7.57%
inactive: SK-MEL-2 melanoma 69.7% | SN12C renal 44.8% | UO-31 renal 23.5% | TK-10 renal 52.1% | ACHN renal 45.1% | CAKI-1 renal 44.7% | A498 renal 66.2% | CCRF-CEM leukemia 43.5% | MOLT-4 leukemia 61.2% | RPMI-8226 leukemia 21.9% | OVCAR-8 ovarian 59.9% | OVCAR-5 ovarian 68.1% | OVCAR-4 ovarian 36.9% | SK-OV-3 ovarian 76.9% | IGROV1 ovarian 44.6% | OVCAR-3 ovarian 51.8% | HS 578T breast 56.6% | NCI/ADR-RES ovarian 36.1%

O=C(Nc1cccc(C(F)(F)F)c1)C(Cl)Cl
inactive: SK-MEL-2 melanoma 97.4% | SN12C renal 105% | UO-31 renal 80.6% | TK-10 renal 108% | ACHN renal 103% | CAKI-1 renal 105% | A498 renal 101% | CCRF-CEM leukemia 98.8% | MOLT-4 leukemia 98.4% | SR leukemia 94.3% | RPMI-8226 leukemia 98.5% | OVCAR-8 ovarian 98.7% | OVCAR-5 ovarian 105% | OVCAR-4 ovarian 110% | SK-OV-3 ovarian 103% | IGROV1 ovarian 92.5% | OVCAR-3 ovarian 107% | HS 578T breast 107% | NCI/ADR-RES ovarian 104%

COc1ccc(-c2ccc(-c3ccc(C(=N)N)c(F)c3)s2)cc1
active: SK-MEL-2 melanoma -75.3% | SN12C renal -79.2% | UO-31 renal -86.8% | TK-10 renal -96.4% | ACHN renal -89.7% | CAKI-1 renal -89.8% | A498 renal -97.4% | CCRF-CEM leukemia -68.3% | MOLT-4 leukemia -80.1% | SR leukemia -21.2% | RPMI-8226 leukemia -65.6% | OVCAR-8 ovarian -48.7% | OVCAR-4 ovarian -67.9% | SK-OV-3 ovarian -93.8% | IGROV1 ovarian -62.7% | OVCAR-3 ovarian -96% | HS 578T breast -54.3% | NCI/ADR-RES ovarian -51.3%

COc1cc2ccnc(C=O)c2cc1OC
inactive: SK-MEL-2 melanoma 83.2% | SN12C renal 77.8% | UO-31 renal 13.8% | TK-10 renal 50.4% | ACHN renal 51.2% | CAKI-1 renal 47.5% | A498 renal 111% | MOLT-4 leukemia 29.7% | RPMI-8226 leukemia 50.6% | OVCAR-8 ovarian 44.2% | OVCAR-4 ovarian 80.9% | SK-OV-3 ovarian 106% | IGROV1 ovarian 70.5% | OVCAR-3 ovarian 24.9% | HS 578T breast 93.4% | NCI/ADR-RES ovarian 54.4%
active: CCRF-CEM leukemia -3.23% | SR leukemia 1.19%

Cc1ccccc1C1=N[C@@H](Cc2ccccc2)C(=O)c2c(nc3ccccn23)N1
inactive: SK-MEL-2 melanoma 115% | SN12C renal 107% | UO-31 renal 80.6% | TK-10 renal 138% | ACHN renal 94.5% | CAKI-1 renal 88.9% | A498 renal 98.2% | CCRF-CEM leukemia 105% | MOLT-4 leukemia 111% | SR leukemia 122% | RPMI-8226 leukemia 98.4% | OVCAR-8 ovarian 92.8% | OVCAR-5 ovarian 101% | OVCAR-4 ovarian 98.7% | SK-OV-3 ovarian 111% | IGROV1 ovarian 108% | OVCAR-3 ovarian 108% | HS 578T breast 102% | NCI/ADR-RES ovarian 95.6%

O=C(O)c1ccc(CNc2ccc(C(=O)CCl)cc2)cc1
inactive: SK-MEL-2 melanoma 96.6% | SN12C renal 99.3% | UO-31 renal 106% | TK-10 renal 104% | ACHN renal 99.3% | CAKI-1 renal 86.7% | A498 renal 61.4% | CCRF-CEM leukemia 48.7% | MOLT-4 leukemia 87.9% | SR leukemia 41.8% | RPMI-8226 leukemia 85.7% | OVCAR-8 ovarian 99.3% | OVCAR-4 ovarian 91% | SK-OV-3 ovarian 100% | IGROV1 ovarian 134% | OVCAR-3 ovarian 90.5% | HS 578T breast 87.4% | NCI/ADR-RES ovarian 123%

O=NN(CC(=O)N/N=C/C=C\c1ccccc1)CC(=O)N/N=C/C=C/c1ccccc1
inactive: SK-MEL-2 melanoma 111% | SN12C renal 78.1% | UO-31 renal 91.9% | TK-10 renal 131% | ACHN renal 86.4% | CAKI-1 renal 91.3% | A498 renal 105% | CCRF-CEM leukemia 94.9% | MOLT-4 leukemia 96.9% | SR leukemia 85.7% | RPMI-8226 leukemia 95.2% | OVCAR-8 ovarian 51% | OVCAR-5 ovarian 94.6% | OVCAR-4 ovarian 97.2% | SK-OV-3 ovarian 102% | IGROV1 ovarian 84% | OVCAR-3 ovarian 103% | HS 578T breast 80.5% | NCI/ADR-RES ovarian 103%

O=C1/C(=C/c2ccc(O)cc2)CSc2ccc(Cl)cc21
inactive: SK-MEL-2 melanoma 97.8% | SN12C renal 81.5% | UO-31 renal 73.1% | TK-10 renal 103% | ACHN renal 88.9% | CAKI-1 renal 79.9% | A498 renal 99.5% | CCRF-CEM leukemia 12.4% | MOLT-4 leukemia 22.3% | SR leukemia 62.7% | RPMI-8226 leukemia 98.2% | OVCAR-8 ovarian 89.8% | OVCAR-5 ovarian 95.2% | OVCAR-4 ovarian 94.9% | SK-OV-3 ovarian 105% | IGROV1 ovarian 16.7% | OVCAR-3 ovarian 90.4% | NCI/ADR-RES ovarian 82.2%

C=CCn1c(C)nc2cc(Nc3nc(Nc4ccc5nc(C)n(CC=C)c5c4)c4ccccc4n3)ccc21
active: SK-MEL-2 melanoma -84.1% | SN12C renal -69.6% | UO-31 renal -94.4% | TK-10 renal -97.2% | ACHN renal -97.4% | CAKI-1 renal -86.4% | A498 renal -100% | CCRF-CEM leukemia -11.3% | MOLT-4 leukemia -26.8% | SR leukemia -44.2% | RPMI-8226 leukemia -24% | OVCAR-8 ovarian -40.9% | OVCAR-5 ovarian -92.5% | OVCAR-4 ovarian -100% | SK-OV-3 ovarian -95.7% | IGROV1 ovarian -93.8% | OVCAR-3 ovarian -99.8% | NCI/ADR-RES ovarian -23.7%

Cc1ccc(/C(CS(=O)(=O)c2ccc(C)cc2)=N\O)cc1
inactive: SK-MEL-2 melanoma 104% | SN12C renal 89.3% | UO-31 renal 93% | TK-10 renal 82.7% | ACHN renal 91.7% | CAKI-1 renal 92.4% | A498 renal 92.2% | CCRF-CEM leukemia 86.7% | MOLT-4 leukemia 102% | SR leukemia 83.7% | RPMI-8226 leukemia 96.6% | OVCAR-8 ovarian 97.2% | OVCAR-5 ovarian 90.9% | OVCAR-4 ovarian 96.1% | SK-OV-3 ovarian 112% | IGROV1 ovarian 102% | OVCAR-3 ovarian 118% | NCI/ADR-RES ovarian 106%

CCOC(=O)c1cc(-c2ccccc2)nc(N)n1
inactive: SK-MEL-2 melanoma 110% | SN12C renal 94.6% | UO-31 renal 79.1% | TK-10 renal 127% | ACHN renal 92.7% | CAKI-1 renal 94% | A498 renal 86.5% | CCRF-CEM leukemia 98.7% | MOLT-4 leukemia 108% | SR leukemia 106% | RPMI-8226 leukemia 99.6% | OVCAR-8 ovarian 103% | OVCAR-5 ovarian 98.2% | OVCAR-4 ovarian 107% | SK-OV-3 ovarian 103% | IGROV1 ovarian 103% | OVCAR-3 ovarian 109% | HS 578T breast 92.5% | NCI/ADR-RES ovarian 100%
